KCNQ2 pot: enhances the rat KCNQ2 potassium channel; O88943; CHO-K1 KCNQ2, FluxOR thallium flux fluorescence; active compounds read high; B-score at 10 µM; 310,000 compounds, 0.54% hits; AID 2239;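 active = fluorescence ratio B-score at least 3 SD of library B-scores, with initial fluorescence B-score within 3 of them, cut at about 5.3 in these data; same plate scores as AID 2156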;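 also: B-score of peak minus minimum over baseline fluorescence ratio after K+ and Tl+ stimulus; positive B-score means potentiation of KCNQ2 with more thallium influx and brighter signal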
KCNQ2 block: KCNQ2 (rat) channel inhibition; CHO-K1 KCNQ2, FluxOR thallium flux, 20 min; active compounds read low; B-score at 10 µM; 310,000 compounds, 1.1% hits;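 active = fluorescence ratio B-score at most minus 3 library SDs, with starting brightness B-score within 2 library SDs, cut at about -5.5 in these data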
KCNQ2 inh conf: rat KCNQ2 channel inhibition, confirmatory screen. shares compounds with KCNQ2 block. KCNQ2-expressing cells, thallium flux; active compounds read low. activity change, negative = inhibition, % at 10 µM. 1,000 compounds, 57% hits. AID 493025;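 also: 0% = vehicle wells and values are ratio percent relative to vehicle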
KCNQ1 spec: human KCNQ1 activity in KCNQ2 inhibitor specificity screen; shares compounds with KCNQ2 block; activity change, negative = inhibition, % at 10 µM; 1,000 compounds, 15% hits; KCNQ1-expressing cells, FluxOR thallium flux fluorescence; active compounds read low;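 active = activity change at least 3 SD of negative controls below their mean in both duplicate wells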;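 also: CHO cells stably transfected with KCNQ1 and depolarized by potassium stimulus; peak minus minimum fluorescence over baseline after thallium addition; 0% = vehicle negative control and -100% = blank without thallium stimulus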
Target sequence (P51787 whole entry, looked up): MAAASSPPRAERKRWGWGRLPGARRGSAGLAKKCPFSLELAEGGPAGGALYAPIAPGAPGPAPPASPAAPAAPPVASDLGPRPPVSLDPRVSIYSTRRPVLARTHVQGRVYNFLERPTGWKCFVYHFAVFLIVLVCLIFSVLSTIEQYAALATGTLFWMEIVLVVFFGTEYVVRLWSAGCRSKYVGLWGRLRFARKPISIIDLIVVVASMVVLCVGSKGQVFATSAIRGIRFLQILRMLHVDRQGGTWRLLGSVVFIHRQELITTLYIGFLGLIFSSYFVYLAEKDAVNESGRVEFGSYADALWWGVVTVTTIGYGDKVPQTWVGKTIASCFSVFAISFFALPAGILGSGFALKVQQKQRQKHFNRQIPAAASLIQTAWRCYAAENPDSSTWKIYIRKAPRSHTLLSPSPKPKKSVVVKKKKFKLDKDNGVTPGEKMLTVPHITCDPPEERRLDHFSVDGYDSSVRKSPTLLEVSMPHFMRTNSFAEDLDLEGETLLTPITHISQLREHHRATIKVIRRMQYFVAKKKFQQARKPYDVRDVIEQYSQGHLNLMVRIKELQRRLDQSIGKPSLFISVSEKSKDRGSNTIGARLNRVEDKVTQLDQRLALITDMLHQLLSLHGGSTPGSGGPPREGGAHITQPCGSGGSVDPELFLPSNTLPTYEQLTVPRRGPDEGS
CHO Tl ctr: counter-screen for KCNQ2 inhibitors: effect in parental CHO cells. shares compounds with KCNQ2 block. thallium flux counter-screen; active compounds read low. activity change, % at 10 µM. 1,000 compounds, 14% hits. AID 493029;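 also: 0% = vehicle negative controls with stimulus buffer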
KCNQ2 patch conf: blocks rat KCNQ2 current in automated patch clamp; shares compounds with KCNQ2 block; KCNQ2-expressing cells; calls only at 10 µM; 550 compounds, 49% hits; AID 588531
Active calls of the source: *; i = inactive; . = no result given; + = active, no number. Sampled rows, rich in hits. Any-hit rate of the full collection: about 1.6%. Unless noted, no rule for the calls is given here.

SMILES	KCNQ2 pot	KCNQ2 block	KCNQ2 inh conf	KCNQ1 spec	CHO Tl ctr	others
C=CCn1c(Sc2ncc([N+](=O)[O-])s2)n[nH]c1=O	-9.8	-9.8*	-40%*	i	i	KCNQ2 patch conf=i
COc1cc(NC(=S)NCCc2c[nH]c3ccccc23)c(OC)cc1Cl	.	i	.	.	.
O=C(c1cc(C(=O)N2CCOCC2)c2nc3ccccc3n2c1)c1ccccc1O	.	i	.	.	.
Cc1ccc(C)c(NC(=O)CC2Oc3ccccc3NC2=O)c1 (stereo unspecified)	.	i	.	.	.
CC(C)(C)n1nnnc1C(c1cccs1)N1CCCC2(CCCCC2)C1 (stereo unspecified)	-7.5	-7.5*	-33%*	-38%*	-30%*	KCNQ2 patch conf=i
CCOC(=O)N1CCC(n2c(SCC(=O)NCc3ccccc3)nc3ccccc3c2=O)CC1	.	i	.	.	.
N=c1n(CCN2CCCCC2)c2ccccc2n1CC(O)COc1ccccc1 (stereo unspecified)	.	i	.	.	.
CC(C)COc1ccc(-c2nnc(-c3ccco3)o2)cc1	0.09	i	.	.	.
CCOc1ccc(CN(C)CC(=O)Nc2cccc3ccccc23)cc1OC	.	i	.	.	.
COc1ccc(CN(C)CC(=O)Nc2cc(OC)c([N+](=O)[O-])cc2C)c(OC)c1	.	i	.	.	.
COc1ccccc1NC(=O)c1cccc2c(Br)cccc12	.	i	.	.	.
COc1cc(CNCCO)cc(Cl)c1OCc1ccc(Cl)cc1Cl	-9.8	-9.8*	-41%*	-31%*	-31%*	KCNQ2 patch conf=i
O=C(/C=C/c1cccc(Cl)c1)N1CCC(Cc2ccccc2)CC1	-11	-11*	-35%*	-41%*	-34%*	KCNQ2 patch conf=+
Cc1cc(C(=O)Nc2ccccc2Cl)c2ccccc2n1	-6.9	-6.9*	-31%*	i	i	KCNQ2 patch conf=+
COc1ccc(NC(C)C(=O)N/N=C/c2ccccc2OCc2cccc(Br)c2)cc1 (stereo unspecified)	.	i	.	.	.
COCCn1c(-c2ccco2)csc1=Nc1cccnc1	.	i	.	.	.
CC(C)Cc1ccc(/C=C/C(=O)NC2CC2)cc1	0.65	i	.	.	.
CCNc1nc(N)c(C(=O)c2ccc(Cl)s2)s1	0.18	i	.	.	.
Cc1ccc(-c2cc(-c3ccccc3)nc(Cl)n2)cc1	-8.3	-8.3*	i	i	i
CN1/C(=C\C(=O)Nc2ccc(Br)cc2)C(C)(C)c2ccccc21	.	i	.	.	.
c1ccc(N2CCN(c3ccccc3)C2c2cccs2)cc1	-7	-7*	i	i	i
O=C(O)Cn1c(=O)c2c3c(sc2n(Cc2ccc(F)cc2)c1=O)CCCC3	.	i	.	.	.
Cc1nc(Nc2ccc3c(c2)OCCO3)c2oc3ccccc3c2n1	-8.1	-8.1*	-32%*	-28%*	i	KCNQ2 patch conf=i
COC(=O)CNC(c1ccccc1)c1cc(C)ccc1NS(=O)(=O)c1ccc(C)cc1 (stereo unspecified)	.	i	.	.	.
CN(CC(=O)Nc1ccccc1Sc1ccccc1)C1CCCCC1	-6.7	-6.7*	-37%*	-35%*	-27%*	KCNQ2 patch conf=i
SMILES	KCNQ2 pot	KCNQ2 block	KCNQ2 inh conf	KCNQ1 spec	CHO Tl ctr	others
Cc1ccc(CNC(=O)C(C)OC(=O)c2cccs2)cc1 (stereo unspecified)	.	i	.	.	.
COc1ccc(S(=O)(=O)N2CCCC2C(=O)NCc2ccccc2Cl)cc1 (stereo unspecified)	.	i	.	.	.
Cc1cccc2c(N=Nc3ccc(S(=O)(=O)Nc4ccc(Cl)cc4)cc3[N+](=O)[O-])c(O)[nH]c12	0.46	i	.	.	.
CC1CCN(C(=O)c2cc3nc(-c4ccccc4)cc(-c4ccccc4)n3n2)CC1	-7.8	-7.8*	-35%*	i	i	KCNQ2 patch conf=i
CCOc1ccc2c(c1)-c1c(ssc1=S)C(C)(C)N2C(=O)c1ccco1	-8.8	-8.8*	i	i	i
C=CCn1c(=O)c(C(=O)NCCc2ccccc2)c(O)c2ccccc21	-6.9	-6.9*	i	i	i
Cc1cc(Br)ccc1OCC(=O)NNC(=O)Cc1ccccc1	0.69	i	.	.	.
Cc1ccccc1Cn1cc(NC(=O)CCCn2nc([N+](=O)[O-])cc2C)cn1	.	i	.	.	.
CCO[C@@H]1OC(C(=O)N2CCN(Cc3ccccc3)CC2)=C[C@H](c2coc3ccccc3c2=O)[C@H]1CCCO	1	i	.	.	.
Cc1ccc(NC(=S)N2CCN(c3ccccc3F)CC2)c(C)c1	.	i	.	.	.
CCc1ccc(NC(=O)C(=O)NCCOc2ccccc2Cl)cc1	0.87	i	.	.	.
Cc1ccc(S(=O)(=O)CCC(=O)OCc2nc(N)nc(Nc3ccccc3C)n2)cc1	1.3	i	.	.	.
Cn1c(=O)c2c(ncn2CC(=O)OCC(=O)NCc2ccccc2Cl)n(C)c1=O	0.42	i	.	.	.
C=C1SC(Nc2c(C)cc(C)cc2C)=NC12CCCCC2	-7.6	-7.6*	-28%*	i	i	KCNQ2 patch conf=i
Cc1c(CCOC(=O)CC23CC4CC(CC(C4)C2)C3)sc[n+]1CC(=O)c1ccc(Br)cc1	-10	-10*	-28%*	i	i	KCNQ2 patch conf=+
O=C(CSc1nnc(COc2ccccc2Cl)o1)NC(=O)NCc1ccco1	0.71	i	.	.	.
CC(C)(C)NC(=S)NCC1CC1	.	i	.	.	.
CS(=O)(=O)Nc1cccc(C2=NN(C(=O)CCCC(=O)O)C(c3cccs3)C2)c1 (stereo unspecified)	1.1	i	.	.	.
CC1CN(C(=O)c2cc(-c3ccc(Cl)s3)nc3ccccc23)CC(C)O1 (stereo unspecified)	-8.5	-8.5*	-33%*	i	i	KCNQ2 patch conf=+
CN(C(=O)/C=C/c1ccc2c(c1)OCO2)c1ccccc1	-6.6	-6.6*	-23%*	i	i	KCNQ2 patch conf=i
CCC1C(=O)C(CC)C(c2ccccc2)NC1c1ccccc1 (stereo unspecified)	.	i	.	.	.
C/C(=N\OCC(=O)NC12CC3CC(CC(C3)C1)C2)c1cc2ccccc2o1	-6.8	-6.8*	-38%*	-37%*	-27%*	KCNQ2 patch conf=i
C/C(=N\NC(=O)CNc1cccc(C(F)(F)F)c1)c1ccc(Br)cc1	.	i	.	.	.
CC/C(C)=N\Nc1nc(-c2cc3cc(OC)ccc3oc2=O)cs1	.	i	.	.	.
c1ccc(-c2ccccc2OCCN2CCCC2)cc1	.	i	.	.	.
SMILES	KCNQ2 pot	KCNQ2 block	KCNQ2 inh conf	KCNQ1 spec	CHO Tl ctr	others
Cc1cccc(-n2nnnc2SCc2csc(-c3ccccc3)n2)c1	-7.2	-7.2*	-32%*	i	i	KCNQ2 patch conf=+
COc1ccc2cc(CN(Cc3ccco3)Cc3nnnn3C3CCCCC3)c(=O)[nH]c2c1	2.5	i	.	.	.
CC1=NN(C(N)=S)C(=O)C1N=Nc1cccc2ccccc12 (stereo unspecified)	.	i	.	.	.
O=C(O)CC(NC(=O)CC(c1ccccc1)c1ccccc1)c1cccc([N+](=O)[O-])c1 (stereo unspecified)	0.01	i	.	.	.
COCC1CCN(C(=O)c2cc(COc3ccc4ncccc4c3)on2)CC1	.	i	.	.	.
O=C(CC1C(=O)NCCN1Cc1c(F)cccc1Cl)NC1CCCC1 (stereo unspecified)	.	i	.	.	.
O=C(CSc1nc2ccc(Cl)cc2[nH]1)NCc1ccco1	0.53	i	.	.	.
